# Results: article PMC7819943, “Rice protein-binding microarrays: a tool to detect cis-acting elements near promoter regions in rice”
# In all, about 68,000 sequences were measured (“fluorescence intensity (a.u.)”: median about 9,100, highest 2% from about 16,000 on). The entries come from a sample that favours the highest values as a whole.
# Target: OsWRKY34 (Oryza sativa, UniProt Q0JBA9 1-250)
# Assay: protein-binding microarray (RPBM); PBS, 2% BSA, 51.3 ng/ul salmon testes DNA, 50 uM zinc acetate, 200 nM TF, 25 C, 1 h; high values mean tight binding
# Settings: protein: recombinant; tags: N-terminal polyhistidine and DsRed monomer fusion (pET32a); label: CyDye5-dUTP incorporated in the synthesized complementary strand; 3' TTTTT single-stranded linker to array surface; dsDNA, one strand shown
# How it was run: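 For the binding signal, per-feature fluorescence intensity was read in arbitrary units on an Axon 4000B scanner. Before scanning, a 2% BSA-blocked custom Agilent array made double-stranded with Cy5-dUTP was washed after 1 h at 25 °C with 200 nM protein and 50 µM zinc acetate. The proteins were Ni–NTA-purified transcription factors with N-terminal polyhistidine and DsRed fusions, expressed in E. coli BL21-CodonPlus.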
# Sequence of OsWRKY34 (Q0JBA9 entry or part of it): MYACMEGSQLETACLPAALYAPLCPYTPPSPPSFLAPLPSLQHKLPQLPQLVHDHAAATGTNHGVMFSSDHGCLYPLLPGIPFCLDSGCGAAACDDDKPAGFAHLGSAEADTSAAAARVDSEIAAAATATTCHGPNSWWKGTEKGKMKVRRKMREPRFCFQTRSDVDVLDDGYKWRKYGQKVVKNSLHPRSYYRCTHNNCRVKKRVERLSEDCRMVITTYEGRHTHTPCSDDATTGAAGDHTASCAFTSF
row,Sequence,binding signal
1,GGCCAATAAGTTCCAGTTCTCTTCTTAAGGCCCATTAGACCGGAGTCACCTAGTGCAG,61800 fluorescence intensity (a.u.)
2,TTTTTGTCTTATTGTTTTGTTTATTTTATTTCAGTTTATTCGGAGTCACCTAGTGCAG,9760 fluorescence intensity (a.u.)
3,CATTCCGGTTGGTGTTTTTCGCTTGATTTGTACTACTATTCGGAGTCACCTAGTGCAG,18500 fluorescence intensity (a.u.)
4,TTCCCTCCATATTTTAATGTATGACGCCGTTGACTTTTTACGGAGTCACCTAGTGCAG,17700 fluorescence intensity (a.u.)
5,GCCTCTGTTCTTCCACTCATTATTATCATTTGCAGCTCCGCGGAGTCACCTAGTGCAG,10400 fluorescence intensity (a.u.)
6,ATTTTGTTTCTCCTTGGTTGGTTTTGCTTCACCTAGATCACGGAGTCACCTAGTGCAG,11200 fluorescence intensity (a.u.)
7,TGCGCTCATGGCCATCCATTTTCTTCTTCTTCTTTTTTTTCGGAGTCACCTAGTGCAG,10300 fluorescence intensity (a.u.)
8,ATGCATTTCTTTTAGGATTTGTGATGTATTTTTCGTTTGACGGAGTCACCTAGTGCAG,9640 fluorescence intensity (a.u.)
9,AATTCCTGGCTACGCCACTGCTGCTCTATATATCAAGCCGCGGAGTCACCTAGTGCAG,8080 fluorescence intensity (a.u.)
10,CAGGAGGGGTGGGTTGTTGTTCGGTGGTGTGGACCCGTGCCGGAGTCACCTAGTGCAG,17700 fluorescence intensity (a.u.)
11,TGTTCTCTCCTGCCTCCACACTTTCTGGCACGGTACAAAACGGAGTCACCTAGTGCAG,8370 fluorescence intensity (a.u.)
12,TTTAGTACGTGTTTGACCATTCGTCTTATTAAAAAAATTTCGGAGTCACCTAGTGCAG,9130 fluorescence intensity (a.u.)
13,GGCTCGGGGCGGCGGAATCATGGGCGATTGGGGCGGCAACCGGAGTCACCTAGTGCAG,22500 fluorescence intensity (a.u.)
14,TTCCCCATGTTTTTTTGCCCACTAACTCACTAGCCACCACCGGAGTCACCTAGTGCAG,10700 fluorescence intensity (a.u.)
15,TTTTTTAATAGATGACGCCGTTGACCTTTTCTCACATGTTCGGAGTCACCTAGTGCAG,15100 fluorescence intensity (a.u.)
16,GGAGGAGAGAGGGGTGGGGTTTGTGGTGTCGTCGTCCATGCGGAGTCACCTAGTGCAG,11700 fluorescence intensity (a.u.)
17,CCGTTTTTTAATAGATAACGCTGTTGACTTTTTCTTATATCGGAGTCACCTAGTGCAG,11200 fluorescence intensity (a.u.)
18,AATGTTTGACGCCGTTGACTTTTTTAAACATGTTTGACCACGGAGTCACCTAGTGCAG,42500 fluorescence intensity (a.u.)
19,CTGGTGGTCGGTTCAGTCGGGCGGGCGGGCGGGCTCACCGCGGAGTCACCTAGTGCAG,22800 fluorescence intensity (a.u.)
20,TGGCCGGAGAGGGGAGATGGGGAGATGGGGAGAGGGGAGGCGGAGTCACCTAGTGCAG,9420 fluorescence intensity (a.u.)
21,TATGCATCACCTCGTAATCCACAACTGACTTACCCTTTCTCGGAGTCACCTAGTGCAG,12300 fluorescence intensity (a.u.)
22,GGGGTCGGGGTGGGAGAGGGAGGCTACACTACAGCAGCAGCGGAGTCACCTAGTGCAG,11100 fluorescence intensity (a.u.)

row,Sequence,binding signal
1,TGCCAAAGCTCTATCCATTTTGCCTCTACTCAATCGTCCACGGAGTCACCTAGTGCAG,10200 fluorescence intensity (a.u.)
2,AGAAAAGAATCTACAGTACCCACATGGCATACTCTCTTTTCGGAGTCACCTAGTGCAG,9950 fluorescence intensity (a.u.)
3,TGGCAGGGTTGCATGGTTCTGGAGGGCGGGCTGTTATATTCGGAGTCACCTAGTGCAG,13500 fluorescence intensity (a.u.)
4,GAAGCTGGGTTATACTTTCACCATTTTTTTACTCGATCGACGGAGTCACCTAGTGCAG,8460 fluorescence intensity (a.u.)
5,ACATTTTAATTTGTAGGGAGAGGTACTATGGGCTTAACTTCGGAGTCACCTAGTGCAG,9750 fluorescence intensity (a.u.)
6,GGTTTGGCTTGGCTTGGCGGCTGGTTCTGCTGAGGCTGACCGGAGTCACCTAGTGCAG,11900 fluorescence intensity (a.u.)
7,TCATCCGGTGCCTGTTGTCTCTTTCTTCTCTCTCACATACCGGAGTCACCTAGTGCAG,16600 fluorescence intensity (a.u.)
8,CTTTTTTTTAATGTATTGATGCTTCTTTTCTAGTTTGTACCGGAGTCACCTAGTGCAG,9060 fluorescence intensity (a.u.)
9,ATTCCTTGTTGGTAACTGTACCCAGGGGCGGGTCCAACGTCGGAGTCACCTAGTGCAG,8270 fluorescence intensity (a.u.)
10,TACTGTATAGTTGTTACAACTTCCTTTTTAATTATTCAATCGGAGTCACCTAGTGCAG,8060 fluorescence intensity (a.u.)
11,CTCCAGCCGATATACATGCAGCCGCTGTCATCTTTTGTTCCGGAGTCACCTAGTGCAG,9100 fluorescence intensity (a.u.)
12,CGTTTTTGTGTCTTTCATTTGAGGAGGAACTGCGATTCTTCGGAGTCACCTAGTGCAG,9400 fluorescence intensity (a.u.)
13,ACTGGTCGAACCTTGGCGGGGAGGGGCCGGCCGGCCTCATCGGAGTCACCTAGTGCAG,8640 fluorescence intensity (a.u.)
14,CTGCTGCATCTGCACTGCATGGCCATGCCCACACACTTGGCGGAGTCACCTAGTGCAG,8050 fluorescence intensity (a.u.)
15,ACCACCACCCTGATGGATCTTGGCTCTAGCTCCTGGTTTTCGGAGTCACCTAGTGCAG,8110 fluorescence intensity (a.u.)
16,ACGCTGCCGTCTCATTTCGCTTTCGTAGAACTTGCTCCAGCGGAGTCACCTAGTGCAG,8500 fluorescence intensity (a.u.)
17,AGTTGTTCTTCTCAGCAGGTTGCTGTCATCTTAGACTTTTCGGAGTCACCTAGTGCAG,8410 fluorescence intensity (a.u.)
18,GGTTGTAGGTGGAGGAGGAGGAGGGGCGGTTCCGGAGTTTCGGAGTCACCTAGTGCAG,22600 fluorescence intensity (a.u.)
19,TTCCTTTTGTGTTGTTTCCCTTTCAGTTTCATCTTTTGCTCGGAGTCACCTAGTGCAG,8110 fluorescence intensity (a.u.)
20,CTGCCTCGCTGCCGCCTGCCGTCTCCCCGGGCCCATCTTTCGGAGTCACCTAGTGCAG,8210 fluorescence intensity (a.u.)
21,GGGTGAGTAATATCTGGTTTTTGGGTTTAGGGCGGTAATTCGGAGTCACCTAGTGCAG,17700 fluorescence intensity (a.u.)
22,AACACCACGCCGCGCGCTCCACGGCAACGCAACGCAGGAACGGAGTCACCTAGTGCAG,8720 fluorescence intensity (a.u.)
